Source: PubChem (Broad Institute)
The full list was thinned out, with hits kept by preference.
CD40 NFkB inh – CD40 pathway inhibition in BL2 cells. inhibition, % at 10 µM. BL2 NF-kB luciferase reporter, CD40L-induced, 4 h. 83,000 compounds, 0.94% hits;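 active means mean inhibition of at least 50% with a set share of replicates also reaching that level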;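 further: 0% = neutral control wells and 100% = IKK inhibitor VII at 50 µM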
An asterisk follows results filed as active; [ ] = remark or other dose.

SMILES	CD40 NFkB inh
CC(C)C(Cl)=NOC(=O)Nc1ccc(S(N)(=O)=O)cc1	112.3*
Cc1cccc(S(=O)(=O)N(C)C[C@@H]2OCc3ccccc3-c3c(n(C)c4ccccc34)C(=O)N([C@H](C)CO)C[C@@H]2C)c1	15.2
O=C1Nc2ccccc2OCc2cn(nn2)CC[C@H]1Cc1ccc(-c2ccccc2)cc1	-11.4[25 µM]
OC[C@H]1[C@H](c2ccc(-c3ccccc3)cc2)[C@@H]2CN(CCC(F)(F)F)CCCCN12	2.8
O=C(c1ccccc1F)N1C[C@H]2[C@@H](c3ccccc31)[C@@H](CO)N2C(=O)c1ccccc1	-1.4
Cc1cc(C)nc(NC(=O)CN2C(=O)c3ccccc3S2(=O)=O)n1	4.2
Nc1ccc(C(=O)NNC(=O)C2COc3ccccc3O2)cc1[N+](=O)[O-] (configuration not stated)	1.9
Cc1ccc(NC(=O)CNC(=O)c2cccc(Cl)c2)nc1	65.7*
CN1C(=O)c2cc(NC(=O)Cc3cccs3)ccc2OC[C@H]2O[C@H](CC(=O)N[C@H]3CCN(Cc4ccccc4)C3)CC[C@@H]21	12.4[25 µM]
C[C@@H]1CN(C)C(=O)Cc2cc(N)ccc2O[C@@H]1CN(C)S(C)(=O)=O	-0.7
Cc1onc(-c2ccccc2)c1-c1nc2ccccc2c(=O)o1	56.1*
C[C@@H](NC(=O)[C@@H]1[C@@H](CO)[C@@H]2Cn3c(cccc3=O)[C@@H]2N1Cc1cccnc1)c1ccccc1	4.4[25 µM]
COc1ccccc1-c1ccc([C@H]2[C@H]3CN(Cc4ccncc4)CCCCN3[C@H]2CO)cc1	-16.2[25 µM]
CCCCCCCN1N=C(C)C(C(=O)c2ccccc2)C1=O (configuration not stated)	11.0
CC(=O)N(C)C[C@H]1Oc2ccc(N)cc2C(=O)N(C)C[C@H]1C	-0.9
C[C@H](CO)N1C[C@H](C)[C@@H](CN(C)C(=O)C2CCOCC2)Oc2ncc(C#CCc3ccccc3)cc2C1=O	41.0[25 µM]
Cc1ccccc1-c1ccc(C2[C@@H]3CN(S(=O)(=O)c4ccccc4C)C[C@H]2N3)cc1 (some centres not stated)	-2.9
CN1CCN(c2ccccc2NC(=O)c2ccc(-c3cccc([N+](=O)[O-])c3)o2)CC1	-10.7
Cc1cc(C)nc(NC(N)=NCCc2c[nH]c3ccccc23)n1	66.1*
CNC(=O)C1OC(n2cnc3c(NCc4cccc(I)c4)nc(Cl)nc32)C(O)C1O (configuration not stated)	5.4[25 µM]
CCS(=O)(=O)N1[C@H](CO)[C@H](c2ccc(C#Cc3ccccc3F)cc2)[C@@H]1C#N	-4.1[25 µM]
C[C@H](O)C#Cc1cnc2c(c1)C(=O)N([C@H](C)CO)C[C@H](C)[C@@H](CN(C)Cc1cccc(C(=O)O)c1)O2	-7.5[25 µM]
CC(C)NC(=O)N1Cc2cc(C(=O)NC3Cc4ccccc4C3)nc(-c3cccc(-c4cccnc4)c3)c2[C@@H]1CCO	56.8*[25 µM]
C[C@@H]1CN([C@@H](C)CO)C(=O)c2c(c3ccccc3n2C)-c2ccccc2CO[C@@H]1CN(C)Cc1cccc2c1OCCCO2	2.9[25 µM]
O=C(Nc1ccccc1)N1CC(=O)N2[C@H](CO)[C@H](c3ccc(C#CC4CCCCC4)cc3)[C@@H]2C1	38.9[25 µM]
SMILES	CD40 NFkB inh
CC(C)(C)[S@](=O)N1Cc2cc(C(=O)NCC(F)(F)F)nc(-c3cccc(-c4cccc(F)c4)c3)c2[C@@H]1CCO	79.9*[25 µM]
COc1cccc(-c2ccc(C3[C@H]4CNC[C@@H]3N4Cc3ccc4c(c3)OCO4)cc2)c1 (some centres not stated)	-55.6[25 µM]
O=C(C1CCC1)N1CC(=O)N2[C@H](CO)[C@H](c3ccc(C#CCc4ccccc4)cc3)[C@H]2C1	70.6*
C[C@H]1COCc2cnnn2CC[C@H](Cc2ccccc2)C(=O)N1	4.1[25 µM]
CCCN1[C@H](CO)[C@H](c2ccc(-c3ccccc3F)cc2)[C@@H]1CNC(=O)C1CCC1	10.3[25 µM]
C[C@@H]1CN([C@H](C)CO)C(=O)c2c(c3ccccc3n2C)-c2ccccc2CO[C@H]1CN(C)Cc1cccnc1	9.0[25 µM]
N#C[C@@H]1N[C@H](CO)[C@@H]1c1ccc(C#CC2CCCC2)cc1	-9.7
C[C@@H]1CCCCO[C@@H](CN(C)CC2CCCCC2)[C@@H](C)CN([C@H](C)CO)C(=O)c2cc(NC(=O)Nc3ccc(C(F)(F)F)cc3)ccc2O1	5.1[25 µM]
CC(C)NC(=O)Nc1cccc2c1O[C@@H](CN(C)S(C)(=O)=O)[C@@H](C)CN(C)C2=O	-44.2
Cc1ccc(NC(=O)c2ccc3c(c2)OCCO3)nc1	63.8*
O=S(=O)(Nc1ccc(-c2nc3ccccc3o2)cc1)c1ccccc1	-35.2
COc1ccccc1-c1ccc([C@H]2[C@@H](C#N)N(C(=O)C3CCOCC3)[C@H]2CO)cc1	-26.0[25 µM]
N#C[C@@H]1[C@H](c2ccc(C#Cc3cccc(F)c3)cc2)[C@@H](CO)N1C(=O)C1CCC1	99.3*
CCOC(=O)C1CCN(C(=O)c2cccnc2)CC1	5.8
N#C[C@H]1[C@@H](c2ccc(C#Cc3ccccc3F)cc2)[C@H](CO)N1C(=O)C1CC1	30.4[25 µM]
CSc1nnc(CNC(=O)C23CC4CC(CC(C4)C2)C3)n1Cc1ccccc1	8.2
O=C1c2cccnc2C(=O)N1C1CCCCC1	8.3
Cn1cc(/C=N/Nc2ccccc2)c2ccccc21	-3.1
OC(COc1ccc(-c2ccccc2)cc1)CN1CCCCC1 (configuration not stated)	-18.2
N#Cc1cccc(-c2ccc(C3[C@@H]4CN(S(=O)(=O)c5ccccc5)C[C@H]3N4)cc2)c1 (some centres not stated)	-5.2
CC[C@H]1C/C=C\CCNC(=O)CCC(=O)N1	-8.1[25 µM]
CNc1c2cccc(C)c2nc2c(C(=O)NCCN(C)C)cccc12	85.5*
